From PubChem BioAssay (NCI)
Compounds without any hit were thinned out: in the full panel of roughly 83,000, 20% have a hit.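 Note: values are percent growth. 100 is the growth of untreated cells, values between 100 and 0 indicate rising inhibition; between -100 and 0 indicates cell death.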 Values without a mark were called inactive. Active and inactive are the calls of the source.

Test system: SK-MEL-2 melanoma
Experiment: NCI-60 one-dose screen, 48 h (100 = growth as untreated, 0 = no growth, -100 = all killed)
Details: 10 µM unless noted
Procedure: Growth inhibition of the SK-MEL-2 human tumor cell line is measured as a screen for anti-cancer activity. Cells are grown in 96 well plates and exposed to the test compound for 48 hours. Compounds are tested at a single concentration, which is 10^-5 M for most compounds. The reported endpoint is percent growth (GI% or GIPRCNT), where numbers from 0 - 100% represent growth inhibition, and numbers from -100% - 0 represent cell death. For example, a value of 40 represents 60% growth inhibition. A value of 0 means no net growth occurred over the course of the experiment. A value of -40 indicates 40% of cells at the beginning of the experiment died by the end of the experiment. A value of -100 means all cells are dead at the end of the experiment.
NCI-60 Human Tumor Cell Lines Screen was performed using the standard one-dose NCI protocol, which is described in more detail at https://dtp.cancer.gov/discovery_development/nci-60/default.htm.
Compounds with GIPRCNT values below 10 were considered active. Activity score was based on GIPRCNT using the following formula: […]
Score is 0 for GIPRCNT values of 100 or above, 50 for GIPRCNT values of 0, and 100 for GIPRCNT values of -100.

Row | Compound | growth
1 | COc1cccc(-c2nn(-c3ccccc3)cc2-c2ccnc(NCCCNC(=O)Nc3ccc(Cl)c(Cl)c3)c2)c1 | -53.9% (active)
2 | O=c1[nH]nc(-c2ccccc2)c2c(-c3ccccc3)onc12 | 30.7%
3 | FC(F)(F)c1cc(Nc2ccc3cc(OCCCN4CCOCC4)ccc3n2)ccc1Cl | 46%
4 | COc1ccccc1CNCCCN1C(=O)c2ccc3c4c(ccc(c24)C1=O)C(=O)N(CCCNCCCCN)C3=O | -67.9% (active)
5 | Nc1nc(N)c2c(n1)NC(c1ccccc1)C1CCc3ccccc3C1=N2 (stereo not given) | 86.6%
6 | CCCCCCCCCCN(CCCCCCCCCC)CC(=O)c1ccc2cc(Br)c3ccccc3c2c1 | 101%
7 | N#Cc1c(-c2cccc(Cl)c2)cc(-c2cccc(Cl)c2)[nH]c1=O | 67%
8 | CC(C)CC(NC(=O)CN(Cc1ccccc1)S(C)(=O)=O)C(=O)O (stereo not given) | 125%
9 | Cc1cc(=O)[nH]c(N=Nc2c(O)[nH]c3ccccc23)n1 | 103%
10 | O=C1c2cccc(NCCN=Cc3cc([N+](=O)[O-])ccc3O)c2C(=O)c2c(NCCN=Cc3cc([N+](=O)[O-])ccc3O)cccc21 | 96%
11 | CCc1ccccc1NC(=O)/C(C#N)=C/c1ccc(OC)cc1 | 104%
12 | Cc1ccc2nc3ccccc3c(NCc3ccccc3)c2c1 | 100%
13 | COc1ccc(C(=O)/C=C/c2c(C(F)(F)F)nc3sccn23)cc1OC | 80.4%
14 | CC(CCc1ccc(Cl)c(Cl)c1)NCc1ccc(C(C)(C)C)cc1 (stereo not given) | 105%
15 | COc1cc(C2CC(=O)Nc3c2c(C)nn3-c2nc3ccccc3[nH]2)cc2c1OCC(=O)N2 (stereo not given) | 68.1%
16 | CNS(=O)(=O)c1n[nH]nc1-c1cc(C(C)(C)C)c(O)c(C(C)(C)C)c1 | 104%
17 | O=c1[nH]ccc2nc(N3CCC(O)CC3)nc(Nc3ccc(N4CCOCC4)cc3)c12 | 69.3%
18 | COc1ccc(OC)c2c1[nH]c(=O)c1c3ncccc3cn21 | 65.6%
19 | N#CCN1C(=O)C2C3=C(CCCC3)SC2N=C1CN1CCCC1 (stereo not given) | 83.5%
20 | O=c1cc(C2NNC(=S)N2)c2ccc3ccccc3c2o1 (stereo not given) | 106%

Row | Compound | growth
21 | COc1ccc2cc(-c3cc(OC)c(OC)c(OC)c3)c(=O)oc2c1 | 62.3%
22 | O=c1c2cc(F)ccc2sc2c(NCCN3CCCCC3)nc3ccccc3c12 | 98.7%
23 | CCOC(=O)c1c(-c2ccc(Cl)cc2)c(C#N)c(=O)n(-c2ccccc2CC)c1N | 114%
24 | COC(=O)[C@]12CC[C@@H](C)[C@H](C)[C@@H]1C1=CC[C@@H]3[C@@]4(C)C(C=O)=C[C@@](C)(COC(=O)c5ccco5)C4=CC[C@@]3(C)[C@]1(C)CC2 | -42.1% (active)
25 | CS(=O)(=O)c1ccc(Nc2nc(N[C@H]3CCCC[C@H]3N)nc3cc[nH]c(=O)c23)cc1 | -40% (active)
26 | CC/C=C\C/C=C\C[C@H](O)C/C=C1/C(=O)C=C[C@@H]1C/C=C\CCCC(=O)O | 23.2%
27 | COc1cccc(-c2nc3sccn3c2/C=C/C(=O)c2ccc(C(F)(F)F)cc2)c1 | 79.1%
28 | COc1cc(-c2nc(N3CCN(C)CC3)c3ccccc3n2)cc(OC)c1OC | 81.2%
29 | Cc1cc(NCc2cc(Nc3ccnc4cc(Cl)ccc34)ccc2F)nc(Cl)n1 | 54.6%
30 | C[C@H]1[C@H]2[C@H]3CC[C@@H]4[C@@]5(C)C/C(=C/c6ccco6)C(=O)C(C)(C)[C@@H]5CC[C@@]4(C)[C@]3(C)CC[C@]23CO[C@]1(C)[C@@H](C(=O)/C=C\c1ccco1)C3 | 65.6%
31 | CCN1C(=O)N(CC)C2Nn3c(s/c(=C\c4cccc([N+](=O)[O-])c4)c3=O)=NC21 (stereo not given) | 73.3%
32 | Cn1c(-c2c(N)n(Cc3ccc(C(F)(F)F)cc3)c3nc(C#N)c(C#N)nc23)nc2ccccc21 | 15.4%
33 | Cn1cc(-c2csc(-c3ccccc3)n2)c2cccnc21 | -48.2% [100 µM] (active)
34 | O=C1/C(=C2/C=Nc3ccccc32)N(O)c2ccccc21 | 90.4%
35 | CC(C)C(=O)Nc1n[nH]c2cc(-c3cccc(NS(=O)(=O)C4CC4)c3)ccc12 | 78%
36 | Cc1ccc(NS(=O)(=O)c2ccc3c(c2)C2OCCC2C(c2ccc(C(=O)C(C)C)cc2)N3)cc1C (stereo not given) | 72.9%
37 | COc1ccc(C(=NN=C(N)N)c2ccc(OC)cc2)cc1 | 32.3%
38 | N=C1C(c2nc(-c3ccc(Br)cc3)cs2)=C(O)CN1Cc1cccnc1 | 111%
39 | COc1cc2c(cc1-c1c(C)noc1C)ncc1nc(C3CCCCC3)n(C3CCC(OC(F)F)CC3)c12 (stereo not given) | 6.6% (active)
40 | O=C(CSc1nccc(Nc2ccc(S(=O)(=O)Nc3nccs3)cc2)n1)c1ccc(F)cc1 | 105%
